# Myc binder = c-Myc (human) binding; P01106; small molecule microarray, His-c-Myc binding, anti-His fluorescence; calls only; hit rate 1.5% among 17,000; AID 624141;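 active = spot fluorescence over background with P-value below 7% in all four replicate spots, showing protein binding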;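 also: score is binary with 100 for all four spots passing and 0 otherwise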
# Target sequence (P01106 whole entry, looked up): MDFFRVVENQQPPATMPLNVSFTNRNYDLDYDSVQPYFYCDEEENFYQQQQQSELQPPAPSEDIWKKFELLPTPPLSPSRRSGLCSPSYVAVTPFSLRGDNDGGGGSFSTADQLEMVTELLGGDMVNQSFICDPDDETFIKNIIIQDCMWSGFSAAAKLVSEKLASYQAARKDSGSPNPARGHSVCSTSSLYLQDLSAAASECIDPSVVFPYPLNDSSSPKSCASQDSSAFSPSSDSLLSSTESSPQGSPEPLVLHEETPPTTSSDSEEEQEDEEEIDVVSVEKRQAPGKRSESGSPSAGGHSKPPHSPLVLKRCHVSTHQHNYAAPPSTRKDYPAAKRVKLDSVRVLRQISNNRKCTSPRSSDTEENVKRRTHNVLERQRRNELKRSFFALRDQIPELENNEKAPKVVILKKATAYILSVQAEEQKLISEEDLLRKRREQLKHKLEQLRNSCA
# p53 mut binder = mutant p53 (human) binding; hit rate 0.4% among 17,000; small molecule microarray binding, anti-GST fluorescence; calls only;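 active = compounds whose four printed spots each glow above background more than chance allows, each with a p-value under 7%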
# NFkB binder = binders of human NF-kappa-B p105; Small molecule microarray, anti-His fluorescence binding; calls only; hit rate 1.3% among 17,000;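 active = spot fluorescence over background significantly raised, with a chance value under 7% in all four replicate spots of the compound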;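 also: probe protein is his-tagged human p50 processed subunit at 1 µg/ml; raw spot fluorescence signals with no normalization applied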
# STAT3 binder = binds human STAT3 on microarray; P40763; Small molecule microarray, His-STAT3 binding, anti-His fluorescence; calls only; hit rate 0.2% among 17,000;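 active = compounds whose four printed spots each show fluorescence over background unusually high for their array block, chance value under 7%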
# An asterisk follows results filed as active; i = inactive; + = active, no number. Only some compounds are listed: those with a hit (about 2.1% of all), similar ones and a draw of the others.
SMILES,Myc binder,p53 mut binder,NFkB binder,STAT3 binder
CC(=O)NCCc1c(C(=O)O)[nH]c2ccc(C(C)=O)cc12,i,i,i,i
Cc1cc(Cl)ccc1N(CC(=O)Nc1cc(Cl)cc(Cl)c1)S(C)(=O)=O,i,i,i,i
CC1=CCC(C(C)(C)O[C@@H]2O[C@H](C)[C@@H](O)[C@H](O)[C@H]2O)CC1 (some centres undefined),i,i,i,i
COC(=O)C1=C2CC[C@H](CO)NC(=O)N[C@H](Cc3ccccc3)C(=O)NCc3cn(nn3)C[C@@H](Cc3ccccc3)NC(=O)c3oc(c(C(=O)OC)c3C(=O)OC)CC[C@H](CO)NC(=O)N[C@H](Cc3ccccc3)C(=O)NCc3cn(nn3)C[C@@H](Cc3ccccc3)NC(=O)C(=C1C(=O)OC)O2,i,i,i,+
CC(C)NC(=O)N(C)C[C@H]1OCCCC[C@H](C)Oc2ccc(NC(=O)c3ccncc3)cc2C(=O)N([C@@H](C)CO)C[C@H]1C,i,i,i,i
C[C@@H]1CCCCO[C@H](CN(C)C(=O)Nc2ccc(C(F)(F)F)cc2)[C@@H](C)CN([C@H](C)CO)C(=O)c2cc(NS(C)(=O)=O)ccc2O1,i,i,i,i
C[C@@H]1CN([C@@H](C)CO)C(=O)c2cc(NC(=O)c3ccncc3)ccc2O[C@@H](C)CCCCO[C@@H]1CN(C)C(=O)Nc1ccccc1,i,i,i,i
COc1cc(CO)ccc1OC(C)=O,i,i,i,i
Cc1cc(S(=O)(=O)NCC(=O)O)ccc1F,+,i,i,i
O=C(CCSc1nnc(-c2cccc([N+](=O)[O-])c2)o1)Nc1ccc(Br)cc1,i,i,i,i
COc1ccc2c(c1)c(=O)oc1cc(OCC(=O)Nc3cc(C)cc(C)c3)ccc12,i,i,i,i
C[C@@H]1CCCCO[C@H](CN(C)C(=O)Nc2ccccc2)[C@@H](C)CN([C@@H](C)CO)C(=O)c2cc(NC(=O)CCC(F)(F)F)ccc2O1,+,i,i,i
O=C(CCNc1ccc(Oc2ccccc2)cc1)c1ccco1,i,i,i,i
C[C@H](CCC(=O)O)[C@H]1CCC2[C@@H]3CC[C@@H]4C[C@H](O)CC[C@]4(C)C3C=C[C@@]21C (some centres undefined),i,i,+,i
COc1cc(C)c(C(=O)Oc2cc(C)c(C(=O)Oc3cc(C)c(C(=O)NC(C)C(=O)O)c(O)c3)c(O[C@@H]3O[C@H](CO)[C@@H](O)[C@H](O)[C@H]3OC(C)=O)c2)c(O)c1 (some centres undefined),i,i,i,i
C[C@@H]1CN([C@H](C)CO)C(=O)c2cc(NC(=O)c3ccncc3)ccc2O[C@@H](C)CCCCO[C@@H]1CN(C)C(=O)Nc1cccc2ccccc12,i,i,i,+
OC1c2ccccc2-c2c3c(cc4c2C1NCC4)OCO3 (centres undefined),+,i,+,i
O=C(CS(=O)(=O)c1ccc2ccccc2c1)c1cc2ccccc2oc1=O,+,i,i,i
Cc1cccc(NC(=O)CCC(=O)O)c1,+,i,i,i
CC(C)NC(=O)Nc1ccc2c(c1)C(=O)N([C@@H](C)CO)C[C@@H](C)[C@H](CN(C)Cc1ccccc1)OCCCC[C@@H](C)O2,i,i,i,i
C[C@@H]1CCCCO[C@H](CN(C)C(=O)CCC(F)(F)F)[C@@H](C)CN([C@H](C)CO)C(=O)c2cc(NC(=O)c3ccncc3)ccc2O1,i,i,i,i
COc1cc(-c2nc3sc4c(c3c(=O)[nH]2)CCCC4)cc(Br)c1OCC(=O)O,+,i,+,i
C[C@@H]1O[C@@H](O[C@@H]2[C@@H](O)[C@H](OCCc3ccc(O)c(O)c3)O[C@H](CO[C@@H]3OC[C@](O)(CO)[C@H]3O)[C@H]2OC(=O)/C=C/c2ccc(O)c(O)c2)[C@H](O[C@@H]2OC[C@H](O)[C@H](O)[C@H]2O)[C@H](O)[C@H]1O,i,i,i,i
CC(C)NC(=O)Nc1ccc2c(c1)C(=O)N([C@H](C)CO)C[C@@H](C)[C@H](CN(C)Cc1ccccc1)OCCCC[C@@H](C)O2,i,i,i,i
COc1c(O[C@@H]2O[C@H](C(=O)O)[C@@H](O)[C@H](O)[C@H]2O)cc2oc(-c3ccccc3)cc(=O)c2c1O,i,i,i,i
SMILES,Myc binder,p53 mut binder,NFkB binder,STAT3 binder
CC(C)NC(=O)N(C)C[C@@H]1OCCCC[C@H](C)Oc2ccc(NC(=O)Nc3ccc(C(F)(F)F)cc3)cc2C(=O)N([C@H](C)CO)C[C@@H]1C,+,i,+,i
COC(=O)c1c2oc(c1C(=O)OC)C(=O)N[C@H](Cc1ccccc1)Cn1cc(nn1)CNC(=O)[C@H](Cc1ccccc1)NC(=O)N[C@@H](CO)CC2,i,i,i,i
CC1CC(=O)c2c(ccc3c2C(=O)c2cccc(O)c2C3O)C1 (centres undefined),i,i,i,i
COc1ccc(OCC(=O)Nc2cc(OC)c(Cl)cc2OC)cc1,i,i,i,i
Cc1ccc(NC(=O)c2cccc(NC(=O)CCC(=O)O)c2)cc1C,i,i,i,i
Cc1cc2c(=O)n(Cc3ccco3)c(SCc3cc(=O)[nH][nH]3)nc2s1,i,i,i,i
CCOC(=O)C1CCCCN1Cc1cc(OC)ccc1OC (centres undefined),+,i,+,i
Cc1cc(C)c(S(=O)(=O)NCC(=O)O)c(C)c1,+,i,i,i
C[C@H]1CN([C@@H](C)CO)C(=O)Cc2cc(NS(=O)(=O)c3ccc(Cl)cc3)ccc2O[C@@H]1CN(C)CC1CCCCC1,+,+,+,i
CC(C)NC(=O)N(C)C[C@H]1OCCCC[C@@H](C)Oc2ccc(NC(=O)Nc3ccc(C(F)(F)F)cc3)cc2C(=O)N([C@@H](C)CO)C[C@H]1C,+,i,+,i
COC(=O)[C@]1(Cc2ccccc2)N=C(c2ccc(OCCCO)cc2)O[C@@H]1c1ccccc1N=[N+]=[N-],i,+,+,i
C[C@@H]1CN([C@@H](C)CO)C(=O)c2cc(NC(=O)Nc3ccc(C(F)(F)F)cc3)ccc2O[C@@H](C)CCCCO[C@@H]1CN(C)CC1CCCCC1,i,i,+,i

# Screening results deposited in PubChem BioAssay by Broad Institute.
